According to PubChem BioAssay AID1159580 (chemical genetic matrix, 2015):
Several values for one entry are separate records, joined by “and”; a condition that tells them apart may be missing. Identical values can stand only once. The campaign covered roughly 5,500 compounds. About 2,000 (36%) were called active. Not shown: some 18% with an inconclusive outcome. Cut-off read from the data, not from the text of the source: active = normalized growth mostly below about 0.91 (no sharp cut-off); inconclusive = no clear call, values can overlap the other calls; inactive = mostly above about 0.92. The list shows a part of the results.

Test: chemical genetic growth profiling, strain panel (AID 1159580);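 note: tested at 20 µM; growth read once vehicle control cultures reached saturation at 30 °C; 1 = growth at the plate median or of vehicle wells; lower values mean less growth of the strain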
Conditions: S. cerevisiae deletion strains, growth OD

Measured: normalized growth

O=C(O)c1ccccc1C(=O)Nc1ccc(S(=O)(=O)Nc2nccs2)cc1
inactive: locus YAL013W, strain DEP1, stronger effect = lower value 1.01 | locus YAL021C, strain ccr4, stronger effect = lower value 0.977 | locus YAL026C, strain drs2, stronger effect = lower value 0.986 | locus YAL030W, strain snc1, stronger effect = lower value 0.987 | locus YBL061C, strain skt5, stronger effect = lower value 0.968 | locus YBR009C, strain hhf1, stronger effect = lower value 0.994 | locus YBR021W, strain FUR4, stronger effect = lower value 1.01 | locus YBR023C, strain chs3, stronger effect = lower value 0.966 | locus YBR171W, strain sec66, stronger effect = lower value 0.978 | locus YBR229C, strain ROT2, stronger effect = lower value 1 | locus YBR231C, strain swc5, stronger effect = lower value 0.985 | locus YBR279W, strain paf1, stronger effect = lower value 0.991 | locus YCL011C, strain gbp2, stronger effect = lower value 0.978 | locus YCL016C, strain dcc1, stronger effect = lower value 0.954 | locus YCL029C, strain bik1, stronger effect = lower value 0.994 | locus YCL061C, strain MRC1, stronger effect = lower value 0.971 | locus YCL069W, strain vba3, stronger effect = lower value 0.988 | locus YCR088W, strain abp1, stronger effect = lower value 0.987 | locus YDL005C, strain med2, stronger effect = lower value 0.973 | locus YDL035C, strain GPR1, stronger effect = lower value 1.02 | locus YDL040C, strain nat1, stronger effect = lower value 0.977 | locus YDL074C, strain BRE1, stronger effect = lower value 1.01 | locus YDL101C, strain DUN1, stronger effect = lower value 1.01 | locus YDL134C, strain PPH21, stronger effect = lower value 1 | locus YDL185W, strain tfp1, stronger effect = lower value 0.995 | locus YDL192W, strain arf1, stronger effect = lower value 0.998 | locus YDR001C, strain nth1, stronger effect = lower value 0.987 | locus YDR069C, strain doa4, stronger effect = lower value 0.975 | locus YDR101C, strain arx1, stronger effect = lower value 0.984 | locus YDR137W, strain rgp1, stronger effect = lower value 0.963 | locus YDR159W, strain sac3, stronger effect = lower value 0.992 | locus YDR162C, strain NBP2, stronger effect = lower value 1 | locus YDR195W, strain ref2 0.996 | locus YDR297W, strain sur2, stronger effect = lower value 0.988 | locus YDR318W, strain mcm21, stronger effect = lower value 0.999 | locus YDR334W, strain swr1, stronger effect = lower value 0.966 | locus YDR335W, strain msn5, stronger effect = lower value 0.984 | locus YDR388W, stronger effect = lower value 0.993 | locus YDR392W, strain spt3, stronger effect = lower value 0.93 | locus YDR502C, strain sam2, stronger effect = lower value 1 | locus YEL003W, strain gim4, stronger effect = lower value 1.01 | locus YEL037C, strain rad23, stronger effect = lower value 0.981 | locus YEL061C, strain CIN8 (second series), stronger effect = lower value 0.99 | locus YEL061C, strain CIN8, stronger effect = lower value 1.01 | locus YER015W, strain faa2, stronger effect = lower value 0.96 | locus YER016W, strain bim1, stronger effect = lower value 0.993 | locus YER110C, stronger effect = lower value 0.998 | locus YER111C, strain swi4, stronger effect = lower value 0.973 | locus YER155C, strain BEM2 (second series), stronger effect = lower value 0.981 | locus YER155C, strain BEM2, stronger effect = lower value 0.995 | locus YER167W, strain BCK2, stronger effect = lower value 0.996 | locus YFR010W, strain ubp6, stronger effect = lower value 0.999 | locus YGL078C, strain dbp3, stronger effect = lower value 0.994 | locus YGL086W, strain mad1, stronger effect = lower value 0.991 | locus YGL167C, strain pmr1, stronger effect = lower value 0.962 | locus YGL173C, strain kem1, stronger effect = lower value 0.959 | locus YGL227W, strain vid30, stronger effect = lower value 0.985 | locus YGL240W, strain doc1, stronger effect = lower value 0.992 | locus YGL248W, strain PDE1, stronger effect = lower value 1 | locus YGL253W, strain hxk2, stronger effect = lower value 0.984 | locus YGR135W, strain pre9, stronger effect = lower value 0.995 | locus YGR229C, strain SMI1, stronger effect = lower value 1.01 | locus YGR252W, strain gcn5, stronger effect = lower value 0.995 | locus YHR013C, strain ard1, stronger effect = lower value 0.949 | locus YHR027C, strain rpn1, stronger effect = lower value 0.977 | locus YHR030C, strain SLT2, stronger effect = lower value 1 and 1.03 | locus YHR079C, strain IRE1 (second series), stronger effect = lower value 0.995 | locus YHR079C, strain IRE1, stronger effect = lower value 1.05 | locus YHR094C, strain hxt1, stronger effect = lower value 0.994 | locus YHR129C, strain ARP1, stronger effect = lower value 1 | locus YHR142W, strain chs7, stronger effect = lower value 0.959 | locus YHR200W, strain rpn10, stronger effect = lower value 0.995 | locus YIL066C, strain RNR3, stronger effect = lower value 1.01 | locus YIL073C, strain SPO22, stronger effect = lower value 1.01 | locus YIL125W, strain kgd1, stronger effect = lower value 0.991 | locus YIR030C, strain dcg1, stronger effect = lower value 0.993 | locus YJL092W, strain hpr5, stronger effect = lower value 0.983 | locus YJL095W, strain BCK1 (second series), stronger effect = lower value 0.982 | locus YJL095W, strain BCK1, stronger effect = lower value 1.02 and 1.01 | locus YJL115W, strain asf1, stronger effect = lower value 0.973 | locus YJL129C, strain trk1, stronger effect = lower value 0.976 | locus YJL134W, strain LCB3, stronger effect = lower value 1 | locus YJL154C, strain vps35, stronger effect = lower value 0.979 | locus YJL164C, strain tpk1, stronger effect = lower value 0.991 | locus YJL166W, strain qcr8, stronger effect = lower value 0.985 | locus YJL168C, strain set2, stronger effect = lower value 0.993 | locus YJL187C, strain SWE1 (second series), stronger effect = lower value 1.02 | locus YJL187C, strain SWE1, stronger effect = lower value 0.979 | locus YJR043C, strain POL32, stronger effect = lower value 0.995
